Where a chain is given by its changes, count along the chain named.
Tests used:
Assay in all cases: PBM; 200 nM protein, PBS
Details in all cases: dsDNA, one strand shown
HOXB4 [1] = molecular target: HOXB4 (Homo sapiens, UniProt P17483 148-234)
CRX [2] = molecular target: CRX (Homo sapiens, UniProt O43186 26-111)
HOXB4 [3] = molecular target: HOXB4 (Homo sapiens, UniProt P17483 148-234, V174I)
CRX [4] = molecular target: CRX (Homo sapiens, UniProt O43186 26-111, E42D)
CRX [5] = molecular target: CRX (Homo sapiens, UniProt O43186 26-111, R41L)
Sequence of CRX (Homo sapiens, UniProt O43186 26-111, R41L) (O43186 26-111 R41L): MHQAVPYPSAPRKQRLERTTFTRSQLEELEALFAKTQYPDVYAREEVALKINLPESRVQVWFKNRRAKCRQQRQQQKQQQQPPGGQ

HESX1 [6] = molecular target: HESX1 (Homo sapiens, UniProt Q9UBX0 95-180, R165K)
Sequence of HESX1 (Homo sapiens, UniProt Q9UBX0 95-180, R165K) (Q9UBX0 95-180 R165K): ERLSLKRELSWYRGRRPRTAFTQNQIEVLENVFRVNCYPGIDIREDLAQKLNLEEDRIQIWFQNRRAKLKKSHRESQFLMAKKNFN

HESX1 [7] = molecular target: HESX1 (Homo sapiens, UniProt Q9UBX0 95-180)
Sequence of HESX1 (Homo sapiens, UniProt Q9UBX0 95-180) (Q9UBX0 95-180): as the sequence (Q9UBX0 95-180 R165K) above, with K71R counted along it

HESX1 [8] = molecular target: HESX1 (Homo sapiens, UniProt Q9UBX0 95-180, P111T)
Sequence of HESX1 (Homo sapiens, UniProt Q9UBX0 95-180, P111T) (Q9UBX0 95-180 P111T): as the sequence (Q9UBX0 95-180 R165K) above, with P17T, K71R counted along it

VAX1 [9] = molecular target: VAX1 (Homo sapiens, UniProt Q5SQQ9 86-172)
Sequence of VAX1 (Homo sapiens, UniProt Q5SQQ9 86-172) (Q5SQQ9 86-172): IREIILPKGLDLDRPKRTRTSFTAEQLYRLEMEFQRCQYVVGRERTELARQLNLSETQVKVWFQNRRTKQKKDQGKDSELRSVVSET

VAX1 [10] = molecular target: VAX1 (Homo sapiens, UniProt Q5SQQ9 86-172, T142I)
Sequence of VAX1 (Homo sapiens, UniProt Q5SQQ9 86-172, T142I) (Q5SQQ9 86-172 T142I): as the sequence (Q5SQQ9 86-172) above, with T57I counted along it

VAX1 [11] = molecular target: VAX1 (Homo sapiens, UniProt Q5SQQ9 86-172, K157R)
Sequence of VAX1 (Homo sapiens, UniProt Q5SQQ9 86-172, K157R) (Q5SQQ9 86-172 K157R): as the sequence (Q5SQQ9 86-172) above, with K72R counted along it

SHOX [12] = molecular target: SHOX (Homo sapiens, UniProt O15266 103-189)
Sequence of SHOX (Homo sapiens, UniProt O15266 103-189) (O15266 103-189): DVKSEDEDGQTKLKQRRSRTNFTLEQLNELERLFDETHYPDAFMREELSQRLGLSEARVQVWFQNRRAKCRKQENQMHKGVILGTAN

ALX3 [13] = molecular target: ALX3 (Homo sapiens, UniProt O95076 139-225, N203Q)
Sequence of ALX3 (Homo sapiens, UniProt O95076 139-225, N203Q) (O95076 139-225 N203Q): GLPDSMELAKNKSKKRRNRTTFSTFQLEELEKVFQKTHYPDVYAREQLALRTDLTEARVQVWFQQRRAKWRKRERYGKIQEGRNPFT

SHOX [14] = molecular target: SHOX (Homo sapiens, UniProt O15266 103-189, R173C)
Sequence of SHOX (Homo sapiens, UniProt O15266 103-189, R173C) (O15266 103-189 R173C): as the sequence (O15266 103-189) above, with R71C counted along it

ALX3 [15] = molecular target: ALX3 (Homo sapiens, UniProt O95076 139-225)
Sequence of ALX3 (Homo sapiens, UniProt O95076 139-225) (O95076 139-225): as the sequence (O95076 139-225 N203Q) above, with Q65N counted along it

ALX3 [16] = molecular target: ALX3 (Homo sapiens, UniProt O95076 139-225, L168Q)
Sequence of ALX3 (Homo sapiens, UniProt O95076 139-225, L168Q) (O95076 139-225 L168Q): as the sequence (O95076 139-225 N203Q) above, with L30Q, Q65N counted along it

ALX3 [17] = molecular target: ALX3 (Homo sapiens, UniProt O95076 139-225, L168V)
Sequence of ALX3 (Homo sapiens, UniProt O95076 139-225, L168V) (O95076 139-225 L168V): as the sequence (O95076 139-225 N203Q) above, with L30V, Q65N counted along it

NKX3-2 [18] = molecular target: NKX3-2 (Homo sapiens, UniProt P78367 192-278, P234S)
Sequence of NKX3-2 (Homo sapiens, UniProt P78367 192-278, P234S) (P78367 192-278 P234S): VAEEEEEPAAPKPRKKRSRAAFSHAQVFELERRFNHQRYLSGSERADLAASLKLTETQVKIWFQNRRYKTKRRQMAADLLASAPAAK

ALX3 [19] = molecular target: ALX3 (Homo sapiens, UniProt O95076 139-225, N203S)
Sequence of ALX3 (Homo sapiens, UniProt O95076 139-225, N203S) (O95076 139-225 N203S): as the sequence (O95076 139-225 N203Q) above, with Q65S counted along it

NKX3-2 [20] = molecular target: NKX3-2 (Homo sapiens, UniProt P78367 192-278)
Sequence of NKX3-2 (Homo sapiens, UniProt P78367 192-278) (P78367 192-278): as the sequence (P78367 192-278 P234S) above, with S43P counted along it

ALX4 [21] = molecular target: ALX4 (Homo sapiens, UniProt Q9H161 200-286)
Sequence of ALX4 (Homo sapiens, UniProt Q9H161 200-286) (Q9H161 200-286): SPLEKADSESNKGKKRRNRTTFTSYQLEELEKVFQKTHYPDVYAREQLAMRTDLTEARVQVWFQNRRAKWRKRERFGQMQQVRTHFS

ALX4 [22] = molecular target: ALX4 (Homo sapiens, UniProt Q9H161 200-286, Q225E)
Sequence of ALX4 (Homo sapiens, UniProt Q9H161 200-286, Q225E) (Q9H161 200-286 Q225E): as the sequence (Q9H161 200-286) above, with Q26E counted along it

NKX2-6 [23] = molecular target: T1, NKX2-6 (Homo sapiens, UniProt A6NCS4 118-204)
T1 sequence: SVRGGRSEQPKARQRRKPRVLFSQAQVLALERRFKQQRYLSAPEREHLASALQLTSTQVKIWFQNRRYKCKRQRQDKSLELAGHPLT

NKX2-6 [24] = molecular target: T2, NKX2-6 (Homo sapiens, UniProt A6NCS4 118-204, F151L)
T2 sequence: T1 sequence with F34L

Sequence of HOXB4 (Homo sapiens, UniProt P17483 148-234) (P17483 148-234): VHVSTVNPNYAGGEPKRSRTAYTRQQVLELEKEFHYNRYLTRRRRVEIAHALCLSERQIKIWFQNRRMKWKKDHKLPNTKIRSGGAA
Sequence of HOXB4 (Homo sapiens, UniProt P17483 148-234, V174I) (P17483 148-234 V174I): as the sequence (P17483 148-234) above, with V27I counted along it
Sequence of CRX (Homo sapiens, UniProt O43186 26-111) (O43186 26-111): as the sequence (O43186 26-111 R41L) above, with L16R counted along it
Sequence of CRX (Homo sapiens, UniProt O43186 26-111, E42D) (O43186 26-111 E42D): as the sequence (O43186 26-111 R41L) above, with L16R, E17D counted along it

GCCCAGAC
binding signal (HOXB4 [1]): 7.49 upbm affinity estimate (log intensity, higher = more binding, comparable within an allelic series)
binding signal (CRX [2]): 8.35 upbm affinity estimate (log intensity, higher = more binding, comparable within an allelic series)
binding signal (HOXB4 [3]): 7.68 upbm affinity estimate (log intensity, higher = more binding, comparable within an allelic series)
binding signal (CRX [4]): 8.45 upbm affinity estimate (log intensity, higher = more binding, comparable within an allelic series)
binding signal (CRX [5]): 8.39 upbm affinity estimate (log intensity, higher = more binding, comparable within an allelic series)

ATTGAACC
binding signal (HESX1 [6]): 7.56 upbm affinity estimate (log intensity, higher = more binding, comparable within an allelic series)
binding signal (HESX1 [7]): 7.77 upbm affinity estimate (log intensity, higher = more binding, comparable within an allelic series)
binding signal (HESX1 [8]): 7.33 upbm affinity estimate (log intensity, higher = more binding, comparable within an allelic series)

ACTATAGA
binding signal (HESX1 [6]): 7.13 upbm affinity estimate (log intensity, higher = more binding, comparable within an allelic series)
binding signal (HESX1 [7]): 7.13 upbm affinity estimate (log intensity, higher = more binding, comparable within an allelic series)
binding signal (HESX1 [8]): 7.02 upbm affinity estimate (log intensity, higher = more binding, comparable within an allelic series)

CATAATAC
binding signal (HESX1 [6]): 7.93 upbm affinity estimate (log intensity, higher = more binding, comparable within an allelic series)
binding signal (HESX1 [7]): 8.07 upbm affinity estimate (log intensity, higher = more binding, comparable within an allelic series)
binding signal (VAX1 [9]): 10.4 upbm affinity estimate (log intensity, higher = more binding, comparable within an allelic series)
binding signal (VAX1 [10]): 10 upbm affinity estimate (log intensity, higher = more binding, comparable within an allelic series)
binding signal (VAX1 [11]): 10.1 upbm affinity estimate (log intensity, higher = more binding, comparable within an allelic series)

GACTGGCC
binding signal (HOXB4 [1]): 7.7 upbm affinity estimate (log intensity, higher = more binding, comparable within an allelic series)
binding signal (SHOX [12]): 7.34 upbm affinity estimate (log intensity, higher = more binding, comparable within an allelic series)
binding signal (HOXB4 [3]): 7.58 upbm affinity estimate (log intensity, higher = more binding, comparable within an allelic series)
binding signal (ALX3 [13]): 7.82 upbm affinity estimate (log intensity, higher = more binding, comparable within an allelic series)
binding signal (SHOX [14]): 7.31 upbm affinity estimate (log intensity, higher = more binding, comparable within an allelic series)
binding signal (ALX3 [15]): 7.84 upbm affinity estimate (log intensity, higher = more binding, comparable within an allelic series)
binding signal (ALX3 [16]): 7.72 upbm affinity estimate (log intensity, higher = more binding, comparable within an allelic series)
binding signal (ALX3 [17]): 7.77 upbm affinity estimate (log intensity, higher = more binding, comparable within an allelic series)
binding signal (NKX3-2 [18]): 10.5 upbm affinity estimate (log intensity, higher = more binding, comparable within an allelic series)
binding signal (ALX3 [19]): 7.91 upbm affinity estimate (log intensity, higher = more binding, comparable within an allelic series)
binding signal (NKX3-2 [20]): 10.5 upbm affinity estimate (log intensity, higher = more binding, comparable within an allelic series)

AGCCTGGG
binding signal (HOXB4 [1]): 7.59 upbm affinity estimate (log intensity, higher = more binding, comparable within an allelic series)
binding signal (SHOX [12]): 7.06 upbm affinity estimate (log intensity, higher = more binding, comparable within an allelic series)
binding signal (ALX4 [21]): 7.98 upbm affinity estimate (log intensity, higher = more binding, comparable within an allelic series)
binding signal (ALX4 [22]): 8.23 upbm affinity estimate (log intensity, higher = more binding, comparable within an allelic series)
binding signal (HOXB4 [3]): 7.58 upbm affinity estimate (log intensity, higher = more binding, comparable within an allelic series)
binding signal (NKX2-6 [23]): 8.48 upbm affinity estimate (log intensity, higher = more binding, comparable within an allelic series)
binding signal (SHOX [14]): 7.22 upbm affinity estimate (log intensity, higher = more binding, comparable within an allelic series)
binding signal (NKX2-6 [24]): 9.24 upbm affinity estimate (log intensity, higher = more binding, comparable within an allelic series)
